# HT1080NT lethal = kills 2HG-producing HT-1080-NT fibrosarcoma cells. HT-1080-NT fibrosarcoma viability, CellTiter-Glo ATP luminescence, 48 h. Potency, µM (titrated, usually from 46.1 µM), for the others: at the highest dose activity, negative = less viability, actives largely listed as cytotoxic. 360,000 tested, 1.6% active. AID 686970;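 further: NT is the 2HG producing partner of a matched IDH1 knockdown line; potency means the concentration at half of the fitted maximal effect; 0% = DMSO-treated cells and -100% = media-only wells without cells; nearly all actives have a fitted effect of over 55% in size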
#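 Fibrosarcoma NT cells, 750 per well in 5% FBS RPMI, were exposed to compound for 48 hours. Viability: CellTiter-Glo luminescence.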
# HT1080 IDH1KD tx = HT-1080 IDH1 knockdown cell toxicity (counter line). 360,000 tested, 2% active. HT-1080 IDH1 knockdown viability, ATP luminescence, 48 h. AID 686971. Potency, µM (series often up to 46.1 µM), inactives show at the top dose activity, negative = toxicity, actives largely listed as cytotoxic;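 further: potency means the concentration at half of the fitted maximal effect; 0% = DMSO wells and -100% = cell-free medium wells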
#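 In this qHTS, HT-1080 cells depleted of IDH1 are exposed for 48 h at 37 °C to compound titrations. Toxicity is scored from CellTiter-Glo luminescence, with DMSO as full viability and medium alone as none.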
# IL-1B inflam inh = inflammasome signaling inhibition, IL-1 beta readout; THP-1 LPS/ATP IL-1B secretion, AlphaLISA, 16 h; active compounds read low; activity change, % at 57.5 µM; 360,000 tested, 4.7% active; AID 743279; in the data active means activity change below about -50%; inconclusive means mostly about -30% to -49%
#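 Secreted IL-1B measured by AlphaLISA bead assay after 16 h compound exposure of THP-1 cells; compounds (final up to 57.5 uM) added 1 h before LPS (250 ng/mL) and ATP (1.25 mM) stimulation; lower signal means less secretion.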
# ELG1 DNA repair = blocks ELG1-dependent DNA repair in HEK293T cells; Potency, µM (top dose mostly 46.1 µM), inactives show at the highest dose activity change, negative = inhibition, most hits filed as inhibitors; HEK293T ELG1-luciferase reporter, luminescence, 16 h; DNA damage induced by 5-fluorouridine; AID 504467; 330,000 tested, 2.3% active; further: potency means the concentration at half of the fitted maximal effect; nearly all actives have a fitted effect of over 55% in size
#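 Quantitative HTS, concentration-response format. 2,000 cells/well co-treated with 5-fluorouridine and compound, 16 hr in 5% CO2 at 37 °C; ONE-Glo luminescence read after 30 min.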
# DT40 TDP1 no CPT = qHTS for Inhibitors of human tyrosyl-DNA phosphodiesterase 1 (TDP1): qHTS in cells in absence of CPT. Potency, µM (doses to about 46.2 µM), without a hit: at the highest dose activity change, negative = growth inhibition, actives largely listed as inhibitors. AID 686978, 2013. 420,000 tested, 15% active. DT40 Tdp1-/- hTDP1 cells, no CPT, ATP luminescence, 48 h; further: potency means the concentration at half of the fitted maximal effect; nearly all actives have a fitted effect of over 55% in size
#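 Growth kinetics read by CellTiter-Glo luminescence after ≥48 hr at 37 °C. Cells: DT40 Tdp1-/- stably carrying human TDP1, 400 per well, compound exposure in the absence of CPT (DMSO vehicle).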
# TDP1 cell CPT = growth inhibition of DT40 Tdp1-/-;hTDP1 cells with camptothecin (screen for TDP1 inhibitors); chicken DT40 Tdp1-/-;hTDP1 cells + 20 nM CPT, ATP luminescence, 48 h; 420,000 tested, 12% active; Potency, µM (titrated, usually from 46.2 µM), inactives show at the highest dose activity change, negative = growth inhibition, usual class: inhibitors; AID 686979; further: potency means the concentration at half of the fitted maximal effect; nearly all actives have a fitted effect of over 55% in size
#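 Cell growth measured by CellTiter-Glo luminescence after a minimum 48 h, 37 C compound exposure with 20 nM CPT in Tdp1-knockout DT40 cells stably expressing hTDP1, seeded 400/well; qHTS titration format.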
# An asterisk follows results filed as active; ? = inconclusive; / = no result shown; ! = repeats disagree; [ ] = dose if it differs, or a comment. An excerpt weighted towards active compounds, which were near 19% of everything screened. Unless noted, the call rests on the fitted dose curve; in most records, active means well fitted curve in the direction sought with a large enough effect; inconclusive means small, poorly fitted or top-dose-only effect, or another doubt; inactive means no such curve, though single readings can be large; an effect the other way counts as inactive or inconclusive. Unless noted, on the % scale 0 is the no-effect control and ±100 the full control effect.
SMILES,HT1080NT lethal,HT1080 IDH1KD tx,IL-1B inflam inh,ELG1 DNA repair,DT40 TDP1 no CPT,TDP1 cell CPT
CSc1ccccc1-n1nnnc1SCC(=O)Nc1cc(C)ccc1C,7%,-2%,-51*,-7%,?,-18%
CCc1ccc(/C=N\n2cnnc2)cc1,0%,3%,28,0%,3%,-3%
CCC[C@@H]1C[C@@H](C(=O)N[C@@H]([C@H]2O[C@H](SC)[C@H](O)[C@@H](O)[C@H]2O)[C@H](C)Cl)N(C)C1,/,/,/,/,-12%,-28%
CCOc1ccc2c(c1)C(=O)C(=O)N2CC1COc2ccccc2O1 (stereo not drawn),0%,9%,-3,-14%,0.82µM*,1.2µM*
CCOC(=O)N1CCc2c(sc3nc4n(c(=O)c23)N=C(c2ccc(OC)cc2)CS4)C1,5%,23%,24,?,-15%,1%
Nc1ncnc(Sc2ncccn2)c1[N+](=O)[O-],-14%,16µM*,-27,?,1.3µM*,1.2µM*
O=C(CC(c1cccs1)N1Cc2ccccc2C1=O)Nc1ccc(F)c(Cl)c1 (stereo not drawn),/,/,/,/,?,-32%
CCOc1ccc2[nH]cc(C(=O)NCc3ccccc3)c(=O)c2c1,-13%,-2%,-10,?,21µM*,16µM*
CC(C)C(C(=O)NCC1CCCO1)N(Cc1ccccc1)C(=O)CNS(=O)(=O)c1ccccc1 (stereo not drawn),13%,15%,-15,3%,1%,6%
Oc1cccc2ccc(/C=C/c3ccccc3Cl)nc12,-10%,-28%,29,?,7.3µM*,9.2µM*
O=C(CCCN1C(=O)/C(=C\c2cccs2)SC1=S)NNC(=O)c1ccncc1,-2%,-14%,5,1%,-25%,-21%
O=C(COC(=O)C(Cc1ccccc1)NC(=O)c1ccc(Cl)cc1)c1ccc(Cl)cc1 (stereo not drawn),22%,5%,-7,12%,18%,-16%
O=Nc1c(O)n(Cc2cccc(C(F)(F)F)c2)c2ccccc12,?,?,-246*,-10%,-19%,10%
CCOCCCN(C)C1CCN(C(=O)c2oc3ccccc3c2NC(=O)Cc2ccc(F)cc2)CC1,-28%,-1%,-15,0%,-1%,-21%
Fc1ccc(-c2nc3ccncc3[nH]2)cc1,-7%,-4%,-5,?,-14%,-23%
Cc1ccc(OCCSc2nc3ccc(NC(=O)c4cccs4)cc3s2)cc1,/,/,/,/,-25%,-24%
C[C@@H]1CN([C@H](C)CO)C(=O)CCCn2cc(nn2)CO[C@H]1CN(C)S(=O)(=O)c1ccc(Oc2ccccc2)cc1,3%,12%,6,/,-20%,4%
CN(C)Cc1ccccc1-c1cc(NCc2cccs2)ncn1,/,/,/,/,30%,-4%
Cc1cccc(N2CCN(C(=O)c3cn4ccccc4n3)CC2C)c1 (stereo not drawn),5%,-19%,5,?,-8%,10%
O=C(NCc1ccccn1)C1CCN(C(=O)c2cc3sccc3n2Cc2ccc(F)cc2)CC1,1%,-20%,24,21µM*,23µM*,?
C[C@@H]1CN([C@@H](C)CO)C(=O)CCCn2nncc2CO[C@@H]1CN(C)S(=O)(=O)c1ccc(Oc2ccccc2)cc1,4%,0%,-10,/,?,?
Cc1cc(C)cc(OCCSc2nc3ccc(NC(=O)c4cccs4)cc3s2)c1,/,/,/,/,21µM*,?
CCOc1ccc2nc(Cl)c(CN(C(=O)c3cnccn3)C3CCCC3)cc2c1,2%,-17%,0,15µM*,-29%,8%
CCCCCCCCC(c1nc2ccccc2[nH]1)N1CCN=C(c2ccccc2)C1=O (stereo not drawn),?,?,-4,/,?,?
CC(=O)Nc1cc(-c2cccnc2)cn2c(-c3ccc(F)cc3)cnc12,1%,4%,7,/,23µM*,?
SMILES,HT1080NT lethal,HT1080 IDH1KD tx,IL-1B inflam inh,ELG1 DNA repair,DT40 TDP1 no CPT,TDP1 cell CPT
O=C(Nc1ccc(Cl)cc1)C1Cc2c(-c3ccccc3Oc3ccccc3)ccnc2O1 (stereo not drawn),?,?,-53*,/,?,23µM*
COc1ccccc1C(=O)OCc1cc(=O)n2nc(C(C)C)sc2n1,/,/,/,/,0%,8%
CC(=O)Oc1ccc(/C=N/NS(=O)(=O)c2ccc(C)cc2)c(OC(C)=O)c1,-5%,7%,1,9%,3%,-17%
CC1CN(C(=O)CCC(=O)NCc2cccc(Cl)c2)c2ccccc2S1 (stereo not drawn),/,/,/,/,-28%,-25%
O=C(NNC(=O)C1CCN(C(=O)Nc2ccccc2)CC1)c1ccc(F)cc1,1%,1%,0,21%,-2%,-6%
COc1ccc2oc(=O)cc(CN3CCN(c4ccc(F)cc4)CC3)c2c1,/,/,/,/,23µM*,?
c1ccc2c(c1)OCC(c1csc3ncnc(N4CCCCC4)c13)O2 (stereo not drawn),-3%,-6%,6,?,?,?
COc1ccc2nc3oc(C(=O)N4CCN(c5cccc(Cl)c5)CC4)cc3cc2c1,15%,12%,-22,?,?,?
CN(Cc1ccno1)C(=O)CC1C(=O)NCCN1CC(c1ccccc1)c1ccccc1 (stereo not drawn),-1%,9%,22,2%,-25%,5%
Cc1cn([C@H]2C[C@H](O)[C@@H](CNC(=O)CNC(=O)CN)O2)c(=O)[nH]c1=O,2%,0%,14,/,0%,3%
O=C(NCc1cccnc1)c1ccc(Cn2c(=S)[nH]c3ccc(Br)cc3c2=O)cc1,0%,-1%,27,-3%,-18%,?
Cc1ccc2c(CN3CCN(Cc4ccccc4Cl)CC3)cc(=O)oc2c1,/,/,/,/,23µM*,16µM*
CSc1nc(N)c(C(=O)Nc2ccc([N+](=O)[O-])cc2)s1,12%,21%,-75*,9%,?,-9%
CCc1ccc(NS(=O)(=O)c2ccc(C(=O)N(C)C)s2)cc1,/,/,/,/,15µM*,18µM*
CCN(C(=O)CCc1nc(-c2ccc(OC)cc2)no1)c1cc(OC)ccc1OC,-12%,-10%,-10,16µM*,?,?
COc1ccc2c(-c3cnc(N4CCOCC4)nc3)c(-c3ccc(S(C)(=O)=O)cc3)sc2c1,3%,11%,-29,-6%,15µM*,15µM*
CCOc1ccc(CCNC(=O)C2CCN(c3ncnc4c3nc3n4CCCCC3)CC2)cc1,/,/,/,/,-6%,?
CCn1c(C)c(C)c2cc(C(=O)NCCc3cc(OC)c(OC)c(OC)c3)ccc21,/,/,/,/,3.7µM*,4.1µM*
N#Cc1ccc(Oc2cnccn2)cc1,22%,20%,-22,4%,-13%,11%
